Screening results from PubChem BioAssay.
Hits are enriched below; roughly 3.6% of the tested compounds scored in any of these assays.
TRHR PAM – qHTS for Small Molecule Agonists and Allosteric Enhancers of Human TRH Receptor: Primary Screen for Enhancers; Thyrotropin-releasing hormone receptor (Homo sapiens), P34981; TRHR cells, fluo-8 calcium fluorescence, EC20 TRH enhancement; enhancement, % at 2 µM; hit rate 0.66% among 360,000; AID 493056, 2011; in the data active = enhancement above about 30%; note: 0% is about no effect
Target sequence (P34981 whole entry, looked up): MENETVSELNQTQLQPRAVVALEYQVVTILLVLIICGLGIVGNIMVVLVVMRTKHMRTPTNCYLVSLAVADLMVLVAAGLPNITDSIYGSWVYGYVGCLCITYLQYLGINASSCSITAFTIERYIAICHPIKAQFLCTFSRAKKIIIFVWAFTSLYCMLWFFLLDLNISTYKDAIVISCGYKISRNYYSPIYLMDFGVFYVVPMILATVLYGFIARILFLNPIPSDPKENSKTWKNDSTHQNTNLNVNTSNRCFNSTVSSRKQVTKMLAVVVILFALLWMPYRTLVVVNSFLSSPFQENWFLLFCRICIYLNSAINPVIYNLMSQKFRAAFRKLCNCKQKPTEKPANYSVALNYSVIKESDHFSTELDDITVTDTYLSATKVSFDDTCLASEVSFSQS
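Enhancer read-out: after compound pinning and an initial kinetic agonist-mode read, an EC20 of TRH (10 nM final) was injected and fluo-8 calcium signal (Ex 480/Em 530) followed at 1 s/cycle for 100 cycles in TRHR-expressing cells.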
LDHA block – qHTS assay for inhibitors of human lactate dehydrogenase; L-lactate dehydrogenase A chain (Homo sapiens), P00338; purified LDHA, NADH/diaphorase-resazurin fluorescence; stronger effect = lower value; activity change, % (values are at about 110 or 230 µM); hit rate 0.15% among 480,000; in the data active = activity change below about -30%;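 note: plate controls were DMSO wells for no effect and wells without enzyme for full effect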
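Remaining NADH was detected by diaphorase (0.133 mg/mL) converting 37 µM resazurin to fluorescent resorufin, read at 0 and 20 minutes. The preceding 5-minute room-temperature reaction used 2 nM LDHA, 0.2 mM sodium pyruvate and 0.06 mM NADH at pH 7.4.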
D1 ag – Allosteric Agonists of the Human D1 Dopamine Receptor: qHTS; activation, % at 2 µM; HEK293 T-REx D1 cells, calcium flux, agonist mode; AID 504660, 2011; hit rate 1% among 360,000; D(1A) dopamine receptor (Homo sapiens), P21728; note: 0% is about no effect
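Tetracycline-induced HEK293 TREx D1 cells, force-coupled to calcium signalling, were dye-loaded with a no-wash calcium kit. Compound was pin-added after a 10 s baseline. Fluorescence was read kinetically at 1 cycle/s for 180 s, with calcium rises flagged as agonism.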
D1 potentiator – Potentiators of Human D1 Dopamine Receptor: qHTS. D(1A) dopamine receptor (Homo sapiens), P21728. HEK293 TREx D1 cells, calcium flux, dopamine EC20 potentiation. potentiation, % at 10 µM. hit rate 0.036% among 360,000. AID 504651, 2011; in the data active = potentiation above about 30%; note: 0% is about no effect
TRHR ag – qHTS for Small Molecule Agonists and Allosteric Enhancers of Human TRH Receptor: Primary Screen for Agonists; TRHR cells, calcium flux fluo-8, FDSS agonist mode; activation, % at 2 µM; hit rate 0.18% among 360,000; note: 0% is about no effect
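In this calcium-flux screen, cells bearing human TRHR are dye-loaded with fluo-8, baselined for 10 cycles, then exposed to library compounds; positive kinetic calcium responses during the agonist phase mark hits, with TRH as control.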
D1 antagonist – Antagonist of Human D 1 Dopamine Receptor: qHTS; HEK293 TREx D1 cells, calcium flux, dopamine EC80; stronger effect = lower value; hit rate 3.2% among 360,000; activity change, negative = inhibition, % at 10 µM; in the data active = activity change below about -30%; note: % is set by controls: 0 for no effect and ±100 for the full control effect
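Inducible Hek293 Trex D1 cells (tetracycline, overnight, 30 C). Calcium dye 30–90 min RT. Antagonist mode: EC80 dopamine added after 180 s compound read.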
Starred values were filed as active, the others as inactive; . = not tested or not shown; ! = a repeat was not active. Cut-off read from the data, not from the text of the source, unless noted: active = activation above about 30%; inactive = the rest.

SMILES	TRHR PAM	LDHA block	D1 ag	D1 potentiator	TRHR ag	D1 antagonist
COCCNC(=O)CN(c1ccccc1OC)S(C)(=O)=O	-2.2	-8.7	2.9	0.3	0.5	-30.2*
O=C(NC(NNc1ccc([N+](=O)[O-])cc1)(C(F)(F)F)C(F)(F)F)c1ccc(F)cc1	-3.3	-2.3	26.7	-11.5	1.7	-16.5
COC(=O)c1cc(S(=O)(=O)N2CCN(c3ccccc3F)CC2)c[nH]1	-2.3	-4.2	8.5	-4.2	0.5	-1.4
Cc1ccc2cccc(OCCCOc3ccccc3F)c2n1	-6.3	-1.1	5.9	-14.0	-0.6	-49.4*
O=C(Nc1ccc2oc(=O)ccc2c1)c1ccc(OC(F)F)cc1	.	0.0	.	.	.	.
NC(=O)c1ccccc1NCC(=O)Nc1ccccc1C(=O)NC1CCCC1	.	-8.0	.	.	.	.
CCN(C(=O)COC(=O)c1cccnc1Nc1ccccc1F)C1CCS(=O)(=O)C1 (stereo not given)	-6.0	-0.9	2.5	0.2	-0.1	9.7
CC(C)CCOP(=O)(c1ccc(N(C)C)cc1)C(Nc1ccccc1)c1ccc(N(C)C)cc1 (stereo not given)	-0.5	2.5	0.5	1.7	-1.1	11.7
COCCNC(=S)NC1CC2CCCC(C1)N2Cc1ccco1 (stereo not given)	10.8	-1.2	9.5	-4.7	-0.2	5.2
Cn1c(=O)c(=O)n(C)c2cc(N3CCOCC3)c(NS(=O)(=O)c3ccc(C(C)(C)C)cc3)cc21	.	-8.4	.	.	.	.
COc1ccc2cc(CN(Cc3ccco3)C(=S)NCC3CCCO3)c(=O)[nH]c2c1 (stereo not given)	2.2	-10.5	1.0	1.9	-0.9	5.6
Cc1ccc(C(=O)NCC(=O)NCC(=O)OCC(=O)c2ccc(F)cc2)cc1	-0.8	0.9	1.9	-2.9	-0.5	-52.4*
COc1ccccc1NC(=O)C1CCCN(S(C)(=O)=O)C1 (stereo not given)	.	9.0	.	.	.	.
O=C(COc1ccc2c(=O)c(-c3ccc(Cl)cc3)coc2c1)Nc1nccs1	.	6.6	.	.	.	.
O=S(=O)(c1cccc(NC(=S)N2CCN(c3ccc(F)cc3)CC2)c1)C(F)F	5.0	-9.4	5.8	-14.4	0.2	-35.1*
O=C1CC(=C(c2ccccc2)c2ccccc2)C(=O)N1CCCCN1CCN(c2ccccc2)CC1	20.4	4.5	0.8	-10.8	-0.2	-56.8*
O=C1CC(c2c[nH]c3ccccc23)C(=O)N1c1ccccc1 (stereo not given)	3.3	7.4	-1.5	-5.8	0.2	-33.7*
CC1CCCCN1C(=O)Cn1c(=O)oc2cc(S(=O)(=O)N3CCCC3)ccc21 (stereo not given)	33.7*	2.7	7.1	-0.6	-2.2	9.0
Cc1cccc(N2CCN(C(=O)CCc3nc4ccccc4[nH]3)CC2C)c1 (stereo not given)	-2.8	1.0	-0.7	.	-0.6	-11.8
O=C1Cc2ccccc2Sc2ccccc21	0.0	6.0	1.4	1.1	0.2	4.9
O=S(=O)(Nc1cccc(-c2nnnn2C2CC2)c1)c1ccccc1F	.	0.0	.	.	.	.
COc1cc(CN2CCN(S(=O)(=O)c3ccccc3)CC2)cc(OC)c1O	8.3	16.9	1.0	-6.4	1.9	-61.3*
CCc1ccc(NC(=O)CSc2nc(CSc3ccc(C)cc3)cc(=O)[nH]2)cc1	-2.7	-2.3	2.0	-6.0	-0.1	-3.7
c1ccc(-c2ccccc2OCCCCN2CCCCCC2)cc1	2.5	-7.2	28.3	-12.4	-0.3	-34.8*
COc1ccccc1CNCC(O)(c1ccc(F)cc1)c1ccc(F)cc1	-8.2	-3.7	2.2	-10.3	1.1	-51.9*
SMILES	TRHR PAM	LDHA block	D1 ag	D1 potentiator	TRHR ag	D1 antagonist
COc1ccc(OC)c(NC(=O)N2CCC(N3CCN(Cc4ccc(F)cc4)C(=O)C3=O)CC2)c1	-3.4	0.6	-1.6	-0.6	0.7	-2.0
N#C/C(=C\c1ccc(N2CCCCC2)o1)C(N)=O	7.0	4.2	36.9*	-6.6	21.2	0.0
COc1c(NC(C)=O)c2ccccc2c2ccccc12	38.3*	0.6	-0.6	-4.8	0.3	1.2
COC(=O)CC(=O)Cc1nc(N)nc(Nc2ccc(C)c(C)c2)n1	-6.0	-6.5	0.5	-9.1	-1.9	-50.4*
Cc1ccc(Nc2nc(-c3c(C)nc4ccccn34)cs2)cc1	-9.3	5.6	2.0	-6.0	-0.6	-47.7*
COc1ccc(CCNC(=O)Cc2c(Cl)cccc2Cl)cc1	11.2	-4.8	2.1	1.6	-1.6	-35.6*
Cc1ccc(S(=O)(=O)Nc2ccc(-c3cn4ccsc4n3)cc2)cc1	.	-4.2	.	.	.	.
COC(=O)c1ccc(-n2nnc(-c3nsc(NC(=O)c4ccc(Cl)cc4)n3)c2C)cc1	2.9	-4.8	2.6	1.1	1.5	-55.4*
Cc1ccc(C)c(NC(=O)CCc2ccc(C)o2)c1	-12.7	-2.6	1.6	-5.2	-0.4	-1.0
CC(=O)NC1C(Oc2cccc(C)c2)OC2COC(c3ccco3)OC2C1O (stereo not given)	7.3	-4.3	1.1	-0.9	0.1	-39.2*
O=C(Nc1c[nH]c2c(Cl)cccc2c1=O)N1CCN(c2ccccn2)CC1	31.5*	-6.1	2.0	-0.4	-1.1	14.4
CCCNC(=O)NC(=O)CN(CCC1CCCCC1)CC(N)=O	.	-0.7	.	.	.	.
CCNc1nc(NC(C)(C)C)nc(Oc2ccc(=O)n(C)n2)n1	7.1	-0.5	14.9	-1.4	0.1	16.4
CCC1(CC)NC(=O)N(CC(=O)OCC(=O)Nc2ncc(Cl)cc2Cl)C1=O	8.9	-2.0	0.6	-15.7	-0.3	-64.3*
O=C(CN1C(=O)C2C3C=CC(C4CC34)C2C1=O)NCc1ccco1 (stereo not given)	-5.8	-2.3	2.0	5.6	0.1	-6.2
CCCCCCCC(=O)Nc1ccc(C(=O)N/N=C/c2cccc(Br)c2)cc1	.	9.5	.	.	.	.
Cc1cccc[n+]1CC(=O)N1c2ccccc2Sc2ccccc21	31.3*	-14.5	1.0	-6.0	-1.6	-25.2
O=C1S/C(=C\c2ccc(N3CCOCC3)o2)C(=O)N1Cc1ccc(F)cc1	-5.2	16.2	42.3*	-5.8	22.0	9.0
COC(=O)c1cccc(NC(=S)Nc2ccccc2Cl)c1	5.4	-2.5	2.9	-2.9	0.3	7.3
c1coc(-c2nc3ccccn3c2Nc2ccc3c(c2)OCCO3)c1	-6.6	-2.4	0.5	2.0	-0.5	-48.6*
